Results from PubChem BioAssay.
Several values for one entry are separate records, joined by “and”; a condition that tells them apart may be missing. Identical values can stand only once. Activity calls are given as the source filed them. Cut-off read from the data, not from the text of the source, unless noted: active = inhibition above about 80%; inactive = the rest.

Experiments:
[1] = UWB1.289 ovarian carcinoma cell growth inhibition, synergistic combos for chromothripsis tumors, BGB or cisplatin combos (AID 1671456); details: UWB1.289 ovarian carcinoma cells, stronger effect = higher value;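 note: cells exposed to compound for four days; 0% = vehicle DMSO and 100% = killing by high DMSO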
[2] = LFS_MB_2R medulloblastoma cell growth inhibition, synergistic combos for chromothripsis tumors, cisplatin combos (AID 1671457); details: LFS_MB_2R medulloblastoma cells, stronger effect = higher value;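 note: cells exposed to compound for four days before readout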
[3] = MDA-MB-436 breast carcinoma cell growth inhibition, synergistic combos for chromothripsis tumors, BGB or cisplatin combos (AID 1671458; call rule not given here;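 note: cells exposed for 96 hours; 0% = vehicle DMSO and 100% = killing by high DMSO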); details: MDA-MB-436 breast carcinoma growth inhibition, drug combinations, stronger effect = higher value
[4] = UWB1.289_BRCA1 ovarian cancer growth, cell-based, BGB or cisplatin combinations (AID 1671459); details: UWB1.289 BRCA1 ovarian carcinoma, drug combinations, stronger effect = higher value
[5] = human astrocyte viability loss, single and combined drugs, cytotoxicity control for chromothriptic childhood tumor combination screen, cell-based, BGB or cisplatin IC20 combos (AID 1671460); details: Human astrocytes, drug combinations, stronger effect = higher value;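 note: cells exposed to compounds for 96 hours before viability readout; 0% = vehicle and 100% = killing control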
[6] = growth inhibition of BT084 medulloblastoma cells, cell-based, ICGC_MB145, cisplatin and BGB IC40 combos (AID 1671461); details: drug combinations, stronger effect = higher value;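 note: cells exposed to drugs for 96 hours; 0% = vehicle DMSO and 100% = high DMSO full killing control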
[7] = growth inhibition of RCMB18 medulloblastoma cells, cell-based, cisplatin and BGB IC40 combos (AID 1671462); details: stronger effect = higher value;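 note: cells exposed to compound for four days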
[8] = growth inhibition of CRL1545 osteosarcoma cells, cell-based, cisplatin and BGB IC20 combos (AID 1671464); details: stronger effect = higher value;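 note: cells exposed to compound for 96 hours before readout; 0% = vehicle DMSO and 100% = high DMSO killing control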
[9] = test system: F380Y; assay: modulators of BK channel variants, profiling panel, selectivity assay, cell-based, U2OS BacMam, thallium flux, beta subunits (AID 1259406;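 active = thallium flux through the channel raised or lowered by more than 3 SD from vehicle-only wells, actives on both sides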;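 note: initial slope of Thallos dye fluorescence rise after thallium is added; log ratio against the mean of 0.3% DMSO vehicle wells on the same plate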); details: at 30 µM
[10] = test system: F380Y/beta1; assay: as above; details: at 30 µM
[11] = measured here: inhibition with BGB combination, at 0.05 µM
[12] = measured here: inhibition with cisplatin combination, at 0.05 µM
[13] = measured here: combination with cisplatin, at 0.5 µM
[14] = measured here: combination with cisplatin, at 5 µM
[15] = measured here: BGB combination, at 0.5 µM
[16] = measured here: BGB combination, at 5 µM
[17] = measured here: cisplatin combination, at 0.5 µM
[18] = measured here: cisplatin combination, at 5 µM
[19] = BGB combination, concentration series, at 5 µM
[20] = cisplatin combination, concentration series, at 5 µM
[21] = measured here: combo with BGB IC20, at 0.5 µM
[22] = measured here: combo with cisplatin IC20, at 0.5 µM
[23] = cisplatin combination, at 0.5 µM
[24] = measured here: BGB IC40 combination 0.05 uM, at 0.05 µM
[25] = measured here: BGB IC40 combination, at 0.05 µM
[26] = measured here: with BGB IC20 combination, at 0.5 µM
[27] = measured here: with cisplatin IC20 combination, at 0.5 µM

Structure (SMILES): CN(C)/N=N/c1nc[nH]c1C(N)=O
- inhibition ([1]; at 0.5 µM): 18.9% (inactive) and 3.21% (inactive)
- inhibition [1, 11]: 0.064% and -13.3%
- inhibition [1, 12]: 3.6% and -43.6%
- inhibition ([2]; at 0.5 µM): 10.1% (inactive) and -20.6% (inactive)
- inhibition [2, 13]: 14.2% and -25.1%
- inhibition [2, 14]: -36.9% and -16%
- inhibition ([3]; at 0.5 µM): 1.6% (inactive) and -18.5% (inactive)
- inhibition [3, 15]: 7.15% and -18%
- inhibition [3, 16]: 1.32% and -19%
- inhibition [3, 17]: 0.111% and -24.2%
- inhibition [3, 18]: -5.49% and -14.5%
- inhibition [4, 19]: 47.3% and 36.9%
- inhibition ([4]; at 0.5 µM): 15.9% (inactive) and 4.03% (inactive)
- inhibition [4, 20]: 53.7% and 25.2%
- inhibition ([5]; at 0.5 µM): -0.79% (inactive) and 0.55% (inactive)
- inhibition [5, 21]: -3.87% and 2.32%
- inhibition [5, 22]: -4.67% and -1.77%
- inhibition ([6]; at 0.5 µM): -1.62% (inactive) and -14.7% (inactive)
- inhibition [6, 23]: -8.23% and -62.9%
- inhibition ([6]; cisplatin combination, at 5 µM): 1.87% and -8.42%
- inhibition [6, 24]: 46.6% and -5.42%
- inhibition ([6]; single agent, at 5 µM): -9.68% and -13.7%
- inhibition ([7]; at 0.5 µM): -1.34% (inactive) and -9.83% (inactive)
- inhibition ([7]; cisplatin combo, at 5 µM): 6.92% and -42.9%
- inhibition [7, 25]: -11.2% and -7.61%
- inhibition [7, 13]: 10.1% and -9.31%
- inhibition ([7]; single agent, at 5 µM): 3.33% and -8.99%
- inhibition ([8]; at 0.5 µM): -2.87% (inactive) and -54.9% (inactive)
- inhibition [8, 26]: -14.8% and -42.6%
- inhibition [8, 27]: 0.906% and -63.6%
- inhibition ([8]; single agent, at 0.05 µM): -1.35% and -67.8%
- inhibition ([8]; single agent, at 5 µM): 10.4% and -50.2%

Structure (SMILES): C#C[C@]1(O)CC[C@H]2[C@@H]3CCc4cc(OC)ccc4[C@H]3CC[C@@]21C
- log fold change Tl+ flux [9]: -0.0454 (inactive)
- log fold change Tl+ flux [10]: -0.0068 (inactive)

Structure (SMILES): O=c1oc2c(O)c(O)cc3c(=O)oc4c(O)c(O)cc1c4c23
- inhibition ([1]; at 0.5 µM): -3.64% (inactive)
- inhibition [1, 11]: -22.8%
- inhibition [1, 12]: -16.6%
- inhibition ([2]; at 0.5 µM): -23% (inactive)
- inhibition [2, 13]: -27.7%
- inhibition [2, 14]: -17%
- inhibition ([3]; at 0.5 µM): -9.5% (inactive)
- inhibition [3, 15]: -12.3%
- inhibition [3, 16]: -25.4%
- inhibition [3, 17]: -5.2%
- inhibition [3, 18]: -11.4%
- inhibition [4, 19]: 12.5%
- inhibition ([4]; at 0.5 µM): -1.72% (inactive)
- inhibition [4, 20]: 19.2%
- inhibition ([5]; at 0.5 µM): 10.8% (inactive)
- inhibition [5, 21]: 0.281%
- inhibition [5, 22]: 16.2%
- inhibition ([6]; at 0.5 µM): -21.3% (inactive)
- inhibition [6, 23]: -17.9%
- inhibition ([6]; cisplatin combination, at 5 µM): -19.7%
- inhibition [6, 24]: 1.07%
- inhibition ([6]; single agent, at 5 µM): -27.1%
- inhibition ([7]; at 0.5 µM): -15.5% (inactive)
- inhibition ([7]; cisplatin combo, at 5 µM): 10.7%
- inhibition [7, 25]: -24.9%
- inhibition [7, 13]: 18.1%
- inhibition ([7]; single agent, at 5 µM): -30.9%
- inhibition ([8]; at 0.5 µM): -12.1% (inactive)
- inhibition [8, 26]: 3.22%
- inhibition [8, 27]: -19.8%
